The campaign covered roughly 5,500 compounds. About 2,000 (36%) were called active. Roughly 18% stayed inconclusive and do not appear here. Some of the results follow. Unmarked numbers belong to inactive results. Cut-off read from the data, not from the text of the source: active = normalized growth mostly below about 0.91 (no sharp cut-off); inconclusive = no clear call, values can overlap the other calls; inactive = mostly above about 0.92.
Assay: chemical genetic growth profiling, strain panel (AID 1159580);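 note: tested at 20 µM; growth read once vehicle control cultures reached saturation at 30 °C; 1 = growth at the plate median or of vehicle wells; lower values mean less growth of the strain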
Settings: growth OD
[1] = S. cerevisiae deletion strains, locus YAL013W, strain DEP1, stronger effect = lower value
[2] = S. cerevisiae deletion strains, locus YBR229C, strain ROT2, stronger effect = lower value
[3] = S. cerevisiae deletion strains, locus YDL101C, strain DUN1, stronger effect = lower value
[4] = S. cerevisiae deletion strains, locus YDL134C, strain PPH21, stronger effect = lower value
[5] = S. cerevisiae deletion strains, locus YEL061C, strain CIN8, stronger effect = lower value
[6] = S. cerevisiae deletion strains, locus YGR078C, strain PAC10, stronger effect = lower value
[7] = S. cerevisiae deletion strains, locus YHR030C, strain SLT2, stronger effect = lower value
[8] = S. cerevisiae deletion strains, locus YHR087W, strain rtc3, stronger effect = lower value
[9] = S. cerevisiae deletion strains, locus YJL187C, strain SWE1, stronger effect = lower value
[10] = S. cerevisiae deletion strains, locus YJR043C, strain POL32, stronger effect = lower value
[11] = S. cerevisiae deletion strains, locus YJR075W, strain HOC1, stronger effect = lower value
[12] = S. cerevisiae deletion strains, locus YLR039C, strain RIC1, stronger effect = lower value
[13] = S. cerevisiae deletion strains, locus YLR058C, strain SHM2 (second series), stronger effect = lower value
[14] = S. cerevisiae deletion strains, locus YLR085C, strain ARP6, stronger effect = lower value
[15] = S. cerevisiae deletion strains, locus YLR262C, strain YPT6, stronger effect = lower value
[16] = S. cerevisiae deletion strains, locus YML094W, strain GIM5, stronger effect = lower value
[17] = S. cerevisiae deletion strains, locus YMR219W, strain ESC1, stronger effect = lower value
[18] = S. cerevisiae deletion strains, locus YMR263W, strain SAP30, stronger effect = lower value
[19] = S. cerevisiae deletion strains, locus YNL153C, strain GIM3, stronger effect = lower value
[20] = S. cerevisiae deletion strains, locus YNL298W, strain CLA4 (second series), stronger effect = lower value
[21] = S. cerevisiae deletion strains, locus YNL322C, strain KRE1, stronger effect = lower value
[22] = S. cerevisiae deletion strains, locus YNR030W, strain Alg12, stronger effect = lower value
[23] = S. cerevisiae deletion strains, locus YPL055C, strain LGE1, stronger effect = lower value
[24] = S. cerevisiae deletion strains, locus YPL241C, strain CIN2, stronger effect = lower value
[25] = S. cerevisiae deletion strains, locus YPR135W, strain CTF4, stronger effect = lower value
[26] = S. cerevisiae strains, strain wild type, stronger effect = lower value
[27] = S. cerevisiae deletion strains, locus YDR150W, strain NUM1, stronger effect = lower value
[28] = S. cerevisiae deletion strains, locus YOL006C, strain TOP1, stronger effect = lower value

With `O=C(O)CCOc1ccc(Cl)cc1` the normalized growth [1] was 0.956, the normalized growth [2] was 0.795 (active) and the normalized growth (S. cerevisiae deletion strains, locus YCL061C, strain MRC1, stronger effect = lower value) was 0.825 (active). It also gave a normalized growth [3] of 0.901, a normalized growth [4] of 1 and a normalized growth [5] of 0.999. For the same molecule, the normalized growth [6] was 0.753 (active), the normalized growth [7] was 1.01 and the normalized growth [8] was 0.729 (active). The normalized growth [9] was 0.837 (active), the normalized growth [10] was 0.913 (active) and the normalized growth [11] was 0.64 (active). The normalized growth (S. cerevisiae deletion strains, locus YKL190W, strain CNB1, stronger effect = lower value) was 1, the normalized growth [12] was 0.979 and the normalized growth [13] was 0.904 (active). For the same molecule, the normalized growth [14] was 1, the normalized growth [15] was 0.993 and the normalized growth [16] was 1.01. The normalized growth [17] was 0.838 (active), the normalized growth [18] was 0.859 (active) and the normalized growth (S. cerevisiae deletion strains, locus YMR307W, strain GAS1, stronger effect = lower value) was 0.895. The normalized growth [19] was 0.793 (active), the normalized growth [20] was 1.03 and the normalized growth [21] was 0.9 (active). The normalized growth [22] was 1, the normalized growth [23] was 0.763 (active) and the normalized growth [24] was 0.954. The normalized growth [25] was 1.11 and the normalized growth [26] was 1.01.

With `Clc1ccc(OCCOc2ccc(Cl)cc2)cc1` the normalized growth [1] was 1.01, the normalized growth [2] was 0.99 and the normalized growth [3] was 1.04. For the same molecule, the normalized growth [4] was 0.996, the normalized growth [27] was 1.01 and the normalized growth [5] was 0.99. The normalized growth [6] was 1.02, the normalized growth [7] was 0.978 and the normalized growth [8] was 0.965. The normalized growth [9] was 1.02, the normalized growth [10] was 1.04 and the normalized growth [11] was 0.998. For the same molecule, the normalized growth [12] was 1.01, the normalized growth [13] was 1.01 and the normalized growth [14] was 1.01. The normalized growth [15] was 0.95, the normalized growth [16] was 0.971 and the normalized growth [17] was 1.02. For the same molecule, the normalized growth [18] was 1.01, the normalized growth (S. cerevisiae deletion strains, locus YNL128W, strain TEP1, stronger effect = lower value) was 1.01 and the normalized growth [19] was 1. For the same molecule, the normalized growth [20] was 0.989, the normalized growth [21] was 0.998 and the normalized growth [22] was 0.983. For the same molecule, the normalized growth [28] was 0.937, the normalized growth [23] was 0.975 and the normalized growth [24] was 0.986. It also gave a normalized growth [25] of 1.07 and a normalized growth [26] of 1.01.

In the case of `COC(=O)COc1ccc(C(C)=O)cc1`, the normalized growth [1] is reported as 1.01, the normalized growth [2] is reported as 0.988 and the normalized growth [3] is reported as 0.96. For the same molecule, the normalized growth [27] was 0.977, the normalized growth [5] was 1.01 and the normalized growth [6] was 1. The normalized growth (S. cerevisiae deletion strains, locus YGR229C, strain SMI1, stronger effect = lower value) was 0.992, the normalized growth [7] was 1.02 and the normalized growth [8] was 1. It also gave a normalized growth [10] of 1.01, a normalized growth [11] of 0.984 and a normalized growth [12] of 0.974. For the same molecule, the normalized growth [13] was 1, the normalized growth [14] was 1.01 and the normalized growth [15] was 0.975. The normalized growth [16] was 0.952, the normalized growth [17] was 1.01 and the normalized growth [18] was 1. The normalized growth [19] was 1, the normalized growth [20] was 0.977 and the normalized growth [21] was 0.991. For the same molecule, the normalized growth [22] was 0.98, the normalized growth [28] was 0.999 and the normalized growth [23] was 0.992. For the same molecule, the normalized growth [24] was 1.07, the normalized growth [25] was 0.935 and the normalized growth [26] was 0.99.

— PubChem BioAssay AID1159580 (chemical genetic matrix, 2015)
